FMDV antiviral – antivirals against foot and mouth disease virus | FMDV antiviral cell-based qHTS | Potency, µM (top dose mostly 57.9 µM), without a hit: top-dose activity change, negative = inhibition, hits mostly inhibitors | 1.2% of 410,000 active | AID 1159524; calls by dose curve; tested in HEK293T cells; also: read-out not given here; nearly all actives have a fitted effect of over 45% in size
Sm TGR inh – S. mansoni TGR enzyme inhibition; Q962Y6; purified TGR, DTNB reduction, TNB absorbance 405 nm; Potency, µM (highest dose often 114 µM), inactives show top-dose activity change, negative = inhibition, hits mostly inhibitors; 3% of 360,000 active; active = well fitted inhibition curve with a large enough effect; inconclusive = small, poorly fitted or top-dose-only effect; inactive = no such curve, though single readings can be large or run the other way; also: nearly all actives have a fitted effect of over 60% in size
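TGR 20 nM + NADPH 100 uM (dispensed conc.), cpd preinc 15 min RT; start with NADPH (500 uM addition) then DTNB (15 mM addition). Kinetic TNB absorbance, 405 nm filter. Four-parameter Hill fit across titration.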
Marburg entry inh – inhibitors of Marburg virus binding or cell entry; Marburg virus pseudotyped entry inhibition, cell reporter; AID 540276; Potency, µM (highest dose often 37.8 µM), without a hit: at the highest dose activity change, negative = inhibition, actives largely listed as inhibitors; 1.8% of 300,000 active; calls by dose curve; tested in HEK293 cells
VACV Venus inh – inhibitors of vaccinia virus (Venus reporter); Vaccinia virus Venus reporter expression, fluorescence; Potency, µM (doses to about 36.5 µM), for inactives: at the top dose activity change, negative = inhibition, hits mostly inhibitors; 0.46% of 330,000 active; calls by dose curve; tested in A549 cells; also: nearly all actives have a fitted effect of over 30% in size
LASV entry inh – Lassa virus entry inhibition. Potency, µM (top dose mostly 37.9 µM), without a hit: at the highest dose activity change, negative = inhibition, usual class: inhibitors. 1.2% of 300,000 active. AID 540256. Lassa virus pseudotype entry inhibition, cell reporter; calls by dose curve; tested in HEK293 cells; also: nearly all actives have a fitted effect of over 50% in size
Vaccinia mCherry – inhibitors of vaccinia virus infection (mCherry reporter signal); 0.63% of 310,000 active; Potency, µM (series often up to 36.5 µM), for inactives: top-dose activity change, negative = inhibition, hits mostly inhibitors; Vaccinia virus mCherry reporter infection, fluorescence; AID 720579; calls by dose curve; tested in A549 cells; also: nearly all actives have a fitted effect of over 35% in size
* = called active by the depositor; i = inactive; u = inconclusive; x = no result given; [ ] = remark or other dose. Compounds with a hit are over-represented: about 5.4% of the library has one in this group of screens. % is scaled to controls: 0 for no effect and ±100 for the full control effect; potency is read from the fitted curve at half-maximal effect.

SMILES	FMDV antiviral	Sm TGR inh	Marburg entry inh	VACV Venus inh	LASV entry inh	Vaccinia mCherry
CC(C)(C)CC(C)(C)N=C1Nc2ccc(Cl)cc2N[C@]12C[C@H]1CCCC(=O)N3CC[C@@H](C2)[C@@H]13	x	x	x	u	x	-16%
Cc1ccc(NC(=O)c2sc3ncnc(N(C)C4CCCCC4)c3c2C)c(C)c1	-21%	14%	x	-12%	0%[46.1 µM]	-11%
CCS(=O)(=O)c1ncc(Cl)c(C(=O)NCc2ccc(OC)cc2)n1	25µM*	10µM*	x	-9%[7.34 µM]	u	-17%[7.34 µM]
Cc1c(NC(=O)/C(C#N)=C/c2ccc(-c3ccc(Cl)cc3)o2)c(=O)n(-c2ccccc2)n1C	25µM*	-10%	u	u	u	u
CC(Sc1ccsc1[N+](=O)[O-])C(=O)NCc1ccco1 (centres undefined)	-7%	22µM*	x	x	x	x
COCCn1c(C)cc(C2=NNC(=NC3CC3)SC2)c1C	1.3µM*	-26%	0.32µM*	-4%	0.32µM*	i
Cc1ccc(Cn2c(CNC(=O)CCc3ccccc3)nc3cccnc32)cc1	2%	3%	x	-1%	-14%[46.1 µM]	-9%
Cc1c(Cl)cccc1NC(=O)CSc1nc(=O)[nH]c2c1CCCC2	-17%	0%	x	-4%[7.34 µM]	-3%[46.1 µM]	-11%[7.34 µM]
Fc1ccc(NC(=S)Nc2ccc(F)c(Cl)c2)cc1Cl	u	u	0%[46.1 µM]	10µM*	-17%	u
CCS(=O)(=O)c1nc(S(=O)(=O)c2ccc(C)cc2)c(NC(C)c2ccccc2)s1 (centres undefined)	36%	-12%	u	-13%	u	-24%
COc1ccc(CCNC(=S)Nc2cccc(C)c2)cc1	-8%	-8%	-1%	-25%	17%	x
O=C(/C=C/c1ccc(N2CCCCC2)c([N+](=O)[O-])c1)c1ccc(O)cc1	-15%	4%	u	-17%	-62%[46.1 µM]	u
O=C(CCl)Nc1cccc(Oc2ccccc2)c1	13µM*	11µM*	u	-2%	-2%	-6%
CCOc1ccc(NC(=O)C(CC)n2nc(-c3ccc(C)c(C)c3)ccc2=O)cc1 (centres undefined)	0%	-3%	13%[46.1 µM]	-19%	-2%[46.1 µM]	-20%
CCOC(=O)c1sc(NC(=O)CC(C)c2ccccc2)nc1C (centres undefined)	-24%	3%	5.6µM*	-26%	u	-15%
O=C(NCCc1ccccc1)c1cc(Sc2cccc(Cl)c2)nc2ccccc12	-9%	7%	x	-2%	22%[46.1 µM]	-6%
CC1CCN(C(=O)Cn2c(SCC(=O)Nc3ccc(F)cc3)nc3ccccc32)CC1	-14%	0%	x	-3%	3%[46.1 µM]	-13%
CC1(C)S[C@@H]2[C@H](N3C(=O)C(c4ccccc4)NC3(C)C)C(=O)N2[C@H]1C(=O)O (some centres undefined)	27%	x	x	-14%	x	i
CCOc1ccc(/C=C/c2c([N+](=O)[O-])c(=O)n(C)c(=O)n2C)cc1	-29%	1%	u	-12%	u	-10%
Cc1nc(NC(=O)c2cccs2)ccc1Br	1%	-4%	u	-8%	6.3µM*	-3%
Nc1ccc(Oc2ccc([N+](=O)[O-])cc2[N+](=O)[O-])cc1	-20%	-16%	-23%	-16%	-10%	-22%
O=C(c1[nH]ncc1-c1cccc(Br)c1)C1CO1 (centres undefined)	35µM*	11µM*	u	-15%	u	i
O=C(Nc1ccc(N2CCN(c3ccc(F)cc3)CC2)c(C(=O)O)c1)c1cccs1	-1%	5%	x	-1%	24%[46.1 µM]	8%
CN(C)S(=O)(=O)c1ccc(C(=O)NCCSc2c(-c3ccc(Br)cc3)[nH]c3ccccc23)cc1	u	6%	u	-13%	u	-7%
COC(=O)c1ccccc1NC(=O)c1nn(C)c2c1COc1ccccc1-2	0%	7.1µM*	-4%[46.1 µM]	-9%	0%[46.1 µM]	-13%
SMILES	FMDV antiviral	Sm TGR inh	Marburg entry inh	VACV Venus inh	LASV entry inh	Vaccinia mCherry
O=C(c1cnc(N2CCN(c3ccccn3)CC2)c2ccccc12)N1CCN(c2cccc(Cl)c2)CC1	8.9µM*	-4%	u	u	u	u
c1ccc(Nc2nc(Nc3ccccc3)nc(N3CCNCC3)n2)cc1	-8%	5%	6.3µM*	-32%	-18%[46.1 µM]	u
Cc1ccc(Cl)cc1N1CCN(C(=O)CCS(=O)(=O)c2ccc3c(c2)oc(=O)n3C)CC1	u	u	x	-11%	-9%[46.1 µM]	-22%
CC(NC(=O)CCl)c1ccc(Cl)c(Cl)c1 (centres undefined)	0%	16µM*	u	-19%	u	u
CCCCNc1c2c3c(cccc3n(C)c1=O)C(=O)c1ccccc1-2	32µM*	7%	u	43%	-28%	-8%
Cn1nnnc1SCC1=C(C(=O)O)N2C(=O)C(NC(=O)C(O)c3ccccc3)C2SC1 (centres undefined)	2%	x	x	-14%	x	-17%
Cc1cc(C(F)F)nn1CC(=O)NC1C(=O)N2C(C(=O)O)=C(CSc3nnnn3C)CSC12 (centres undefined)	22%	14µM*	8%[46.1 µM]	-5%	-5%[46.1 µM]	i
Cc1nc2ccccn2c1C(=O)N/N=C/c1ccc([N+](=O)[O-])o1	-27%	14µM*	x	7.1µM*	x	u
N#Cc1ncc(N=Cc2ccc(N(CCCl)CCCl)cc2)s1	-27%	x	0.79µM*	-21%	0.71µM*	u
COc1ccc2nc(-c3cccc(N)c3)[nH]c2c1	0%	u	10µM*	-25%	11µM*	x
COc1cc(-c2cc(NC=O)c3ncc(-c4ccc(C(C)=O)cc4)n3c2)ccc1O	-13%	x	x	11µM*	x	10µM*
Cc1ccsc1-c1nc(CSCC(=O)N2CCC3(CC2)OCCO3)c(C)o1	-8%	0%	1%	x	-12%	x
COc1ccc(CNC(=O)CSc2ncc3c(n2)-c2ccc(Cl)cc2N(Cc2ccc(F)cc2)S3(=O)=O)cc1OC	u	7%	x	-13%	21%[46.1 µM]	-28%
CC1CN(C(=O)CCC(=O)NCc2ccc(F)cc2)c2cc(Cl)ccc2O1 (centres undefined)	u	-1%	-30%[46.1 µM]	-8%	0%[46.1 µM]	-15%
C(=N\Nc1nc2ccccc2[nH]1)/c1ccc2c(c1)OCCO2	-15%	4%	x	x	x	x
CC(C)CC(COCc1ccc(F)cc1)N1CCN(C(=O)c2cccc(C(F)(F)F)c2)CCC1=O (centres undefined)	-22%	-11%	u	-25%	21µM*	i
C[C@@H]1CC2C3CCC4=CC(=O)C=C[C@]4(C)[C@@]3(F)[C@@H](O)C[C@]2(C)[C@@]1(O)C(=O)CO (some centres undefined)	x	x	-5%	x	x	x
C/C(=N/NS(=O)(=O)c1ccc(C)c(C)c1)c1c[nH]c2ccccc12	21%	-3%	x	x	x	x

Source: PubChem BioAssay (National Center for Advancing Translational Sciences (NCATS))
